From the supplement of paper PMC7695840
Counter-ions that a name gives are not always drawn.

Assays:
[1] = test system: Staphylococcus aureus MW2 delta-mecA (mecA-); assay: normalized GFP fluorescence (growth of mecA- strain) (fraction of control range); higher = more growth of mecA- strain; conditions: compound concentration: 150 uM; cefoxitin: subinhibitory; fluorescent label: GFP
Method in brief: (§1)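 Fluorescence from DsRed (540/590) and GFP (485/520) was recorded after 20 h of static growth at 37 °C and 90% humidity. The wells held a 1:1 mix of pre-induced S. aureus MW2 cells, gene-bearing with DsRed and gene-deleted with GFP, in LB with a daily-set subinhibitory antibiotic dose, dispensed at 5 µL/well onto 150 μM compound (1.5% DMSO) in 1536-well plates, single replicate. Each channel was scaled per plate between single-strain control medians, excluding plates with high untreated ratios and rows with DsRed/GFP >10.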

[2] = test system: Staphylococcus aureus MW2 (mecA+); assay: normalized DsRed fluorescence (growth of mecA+ strain) (fraction of control range); higher = more growth of mecA+ strain; conditions: compound concentration: 150 uM; cefoxitin: subinhibitory; fluorescent label: DsRed
Method in brief: as §1

Structure (SMILES) | normalized GFP fluorescence [1] | normalized DsRed fluorescence [2]
CCN(CC)CCNC(=O)c1ccc(N)cc1 | 0.328 | 0.696
Cc1ccnc2c1NC(=O)c1cccnc1N2C1CC1 | 0.755 | 0.431
CNC1(C)C2CCC(C2)C1(C)C (configuration not stated) | 0.71 | 0.669
COc1cc2c(cc1OC)C(=O)C(CC1CCN(Cc3ccccc3)CC1)C2 (configuration not stated) | 0.341 | 0.564
COc1cc2/c(=N/c3ccc(Br)cc3F)nc[nH]c2cc1OCC1CCN(C)CC1 [Vandetanib (Zactima)] | 0.22 | 1.19
CC(=O)S[C@@H]1CC2=CC(=O)CC[C@]2(C)[C@H]2CC[C@@]3(C)[C@@H](CC[C@@]34CCC(=O)O4)[C@H]12 | 0.734 | 0.584
COc1ccccc1OCCNCC(O)COc1cccc2[nH]c3ccccc3c12 (configuration not stated) | 0.0386 | 1.17
CCN[C@H]1C[C@H](C)S(=O)(=O)c2sc(S(N)(=O)=O)cc21 [Dorzolamide HCL] | 0.422 | 0.697
CN1C(CCl)Nc2cc(Cl)c(S(N)(=O)=O)cc2S1(=O)=O (configuration not stated) [Methyclothiazide] | 0.383 | 0.579
C[C@]12CC[C@@H]3c4ccc(O)cc4CC[C@H]3[C@@H]1CCC2=O [Estrone] | 0.136 | 1.11
Clc1ccc(CSC(Cn2ccnc2)c2ccc(Cl)cc2Cl)cc1 (configuration not stated) | -0.00367 | 0.00806
